Shiga inhibitor: blocks Shiga toxin action in Vero cells | Vero cells, Shiga toxin protein synthesis inhibition reporter | actives 9.2% (n = 290,000) | inhibition, % at 38.7 µM; in the data active = inhibition mostly above about 28%, no sharp cut-off; inactive = mostly below about 43%; also: 0% is about no effect
Pf growth 48h: inhibits P. falciparum growth in the first generation, 48 h; P. falciparum luciferase growth in erythrocytes, 48 h; Potency, µM (series often up to 28.7 µM), inactives show top-dose activity change, negative = inhibition, most hits filed as inhibitors; actives 5.9% (n = 310,000); also: potency is read from the fitted curve at half-maximal effect; % is scaled to controls: 0 for no effect and ±100 for the full control effect
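Luminescence readout; reporter = integrated firefly luciferase in P. falciparum. RBC culture at 2% hematocrit, 0.1% parasitemia final, 37 C/5% CO2; decreased signal taken as growth inhibition.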
Cycloheximide cs: counter-screen for Shiga toxin inhibitors: cycloheximide protein synthesis inhibition. max response, %. actives 12% (n = 300,000). cell reporter, cycloheximide protein synthesis inhibition counterscreen; in the data active = max response mostly above about 13%, no sharp cut-off; inactive = mostly below about 14%; also: read at 38.3 µM for the half of the compounds with a filed dose; 0% is about no effect
Pf growth 96h: P. falciparum growth inhibition at 96 hours; P. falciparum luciferase reporter growth, 96 h; actives 6.9% (n = 320,000); Potency, µM (doses to about 28.7 µM), inactives show top-dose activity change, negative = inhibition, usual class: inhibitors; also: potency is read from the fitted curve at half-maximal effect; % is scaled to controls: 0 for no effect and ±100 for the full control effect
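P. falciparum expressing integrated firefly luciferase grown in erythrocytes (2% hematocrit, 0.05% parasitemia final) with compounds for 96 hours at 37 C, 5% CO2. Growth inhibition read as loss of luminescence after adding luciferase detection reagent.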
Active calls of the source: *; i = inactive; ? = inconclusive; · = no result shown. Most compounds without a hit are left out; they make up all but 21% or so of the library. Unless noted, calls follow the shape of the dose curve; as a rule, active = well fitted inhibition curve with a large enough effect; inconclusive = small, poorly fitted or top-dose-only effect, or another doubt; inactive = no such curve, though single readings can be large or run the other way.

SMILES	Shiga inhibitor	Pf growth 48h	Cycloheximide cs	Pf growth 96h
Fc1ccc(NC(=S)N2CCCCC2)cc1	-5	4%	5	17%
CC1Cn2c(nc(=O)c3c2NCN(CCc2ccccc2)C3)S1 (configuration not stated)	-8	3%	-1	0%
COc1ccc(CCNc2oc(COc3ccccc3F)nc2C#N)cc1	30	-3%	15*	?
Cc1ccc(-c2nnnn2C2C/C(=N\NC(N)=S)C3OCC2O3)cc1 (configuration not stated)	39	8%	20*	?
COCCN1CCC(CNCc2c(C(=O)N3CCCCC3)nc3c(C)cccn23)C1 (configuration not stated)	-5	?	-3	?
O=C(CN1C(=O)NC2(CCCCCC2)C1=O)NC1CCCCCCC1	3	5%	-3	14%
CN(C)S(=O)(=O)NCCNc1ccc(C(F)(F)F)cc1[N+](=O)[O-]	9	14%	12*	?
COc1cccc(CN(C)Cc2nc(C3CC3)no2)c1	-1	75%	-1	12µM*
CC(C)(C)c1ccc(NC(=O)c2ccccc2)c([N+](=O)[O-])c1	122*	30%	35*	?
COc1ccc(N2CCN(C(=O)NCc3cccc(OC)c3)CC2)cc1	-6	6%	-3	38%
O=C(Nc1ccccc1C(F)(F)F)c1cnccn1	-20	28%	2	-2%
CC(=O)c1ccc(OCc2cc(C(=O)N(C)CCOc3ccc(C)cc3)no2)cc1	81*	10%	47*	18%
COCCNc1nnc(SC(C)C(=O)Nc2ccc(-c3nc4ccc(C)cc4s3)cc2)s1 (configuration not stated)	93*	5%	28*	?
Clc1ccsc1-c1ccnc(-n2cccc2)n1	52*	19%	22*	23%
CC1CCN(c2ccc(NC(=S)NC(=O)c3ccc(-c4cccc([N+](=O)[O-])c4)o3)cc2)CC1	13	4.7µM*	-1	·
NC(=O)NC(=O)COC(=O)CC12CC3CC(CC(C3)C1)C2	-22	14%	-3	23%
CCc1nc(Nc2ccc3c(c2)OCO3)c2oc3ccccc3c2n1	62*	?	12*	?
COc1cccc(S(=O)(=O)NCc2ccc(C(=O)NCC3CCCO3)cc2)c1 (configuration not stated)	45*	22%	22	28%
Cc1cccc(C)c1NC(=S)/C(=C(\[O-])c1cccs1)[n+]1ccccc1	-11	19%	-1	0%
CCOc1ccc(C(c2c(NC(=O)c3ccccc3)sc(C)c2C)N2CCN(CCO)CC2)cc1 (configuration not stated)	20	?	16*	5.2µM*
CCOc1ccccc1NC(=S)N(CCC(C)C)C1CCN(C(C)=O)CC1	-10	?	2	?
CCN(CC1CCCN(CCc2cccc(F)c2)C1)C(=O)c1cc(C)oc1C (configuration not stated)	10	?	-7	5.2µM*
Cc1ccc(S(=O)(=O)N/N=C/c2c(C)nn(-c3ccccc3)c2C)cc1	3	·	-1	25%
CCCCCC(=O)NC(=S)Nc1cccc(-c2nc3ncccc3o2)c1	6	-5%	-3	15%
CCOc1ccc(CNC(=S)Nc2ccccc2)cc1Cl	-2	?	-2	i
SMILES	Shiga inhibitor	Pf growth 48h	Cycloheximide cs	Pf growth 96h
O=C(Nc1cccc2ccccc12)OCc1cncs1	32*	37%	24*	63%
COc1cccc(C(=O)Nc2nc(-c3ccc(S(=O)(=O)N4CCOCC4)cc3)cs2)c1	-2	12µM*	4	2%
CCc1cc(C(=O)Nc2ncccc2O)sc1C	55*	29%	37*	95%
Cc1ccccc1-n1nnnc1Sc1nnnn1-c1ccccc1	-20	8.3µM*	-4	·
COc1ccc(-c2noc(N3CCC(C(=O)NCCCN4CCCCC4)CC3)n2)cc1	20*	?	3	2%
CCOc1ccc(C(=O)Nc2nc3ccccc3[nH]2)cc1OCC	105*	?	51*	?
COc1cc2c(cc1OC)CN(C(=O)C1CCC(=O)N(CCCN3CCOCC3)C1)CC2 (configuration not stated)	-2	-3%	15	-2%
COC(=O)c1ccc(/C=C(\C#N)c2ccccn2)cc1	133*	412%	39*	234%
O=C(CCNC(=O)c1ccccc1Cl)Nc1nccs1	-14	34%	1	84%
S=C(Nc1ccc(Nc2ccccc2)cc1)N1CCN(c2ncccn2)CC1	-7	-6%	6	-14%
O=C(c1ccccc1)n1ccc(-c2cnc(-c3ccccc3)s2)n1	97*	·	40*	454%
c1ccc(-c2nnc3sc(-c4ccncc4)nn23)cc1	-16	-26%	-3	·
Cc1ccc(C(=O)N/N=C\c2ccc(-c3ccc(Cl)c(Cl)c3)o2)cn1	7	?	1	-52%
Cc1ccc(CNC(=O)C2CCCN(S(=O)(=O)N3CC(C)CC(C)C3)C2)cc1 (configuration not stated)	-2	11%	-4	5%
Cc1nc([N+](=O)[O-])c(C(=O)OCc2ccccc2C#N)n1C	-11	0%	7	8%
Cc1cc(C)n(C2CC(=O)N(c3ccc(Cl)c(Cl)c3)C2=O)n1 (configuration not stated)	3	11%	9	0%
CCn1c(C)nc2cc(C(=O)N/N=C/c3ccc(O)c(O)c3O)ccc21	10	9%	11	52%
CCOC(=O)C1=C(C)NC(SCC(=O)OC)=C(C#N)C1c1ccc(C(=O)OC)cc1 (configuration not stated)	-10	?	0	37%
Cc1cc(/C=C2/NC(=O)NC2=O)c(C)n1-c1ccccn1	19	10%	19*	9.3µM*
COc1cccc(NC(=O)c2ccnc(N3CCC(C(=O)NCc4ccccc4OC)CC3)c2)c1	14	-15%	26	?
O=C(CSc1nnc(CCCN2C(=O)c3cccc4cccc(c34)C2=O)n1-c1ccccc1)N1CCCCC1	-4	12µM*	-4	?
C=CCn1c(SCC(=O)Nc2cccc3ccccc23)nc(O)c(CC)c1=O	-22	·	-9	9.3µM*
O=C1NC(=O)c2c1c(-c1ccccc1)cc1[nH]c3ccc(O)cc3c21	5	·	16	·
OC(CNC1CCCC1)COc1c(F)cc(Br)cc1F (configuration not stated)	-1	·	-3	-16%
CCOC(=O)COc1ccc2nsnc2c1Cl	-2	19%	-3	49%
COC(=O)c1ccc(NC(=S)Nc2ccccn2)cc1	73*	185%	42*	-88%
Cc1nn(-c2ccccn2)c2c1C(c1ccsc1)C1=C(CCCC1=O)N2 (configuration not stated)	-39	?	-4	-31%
Cc1[nH]n(-c2ccccc2)c(=O)c1/C=N/N(C)c1ccccc1	45*	?	7	?
Cc1cccc(CNC(=O)C2CCCN(c3nn4c(=O)cc(C)nc4s3)C2)c1 (configuration not stated)	-3	-18%	-1	1%

Screens as filed in PubChem.
